CYP2C19 inhib – blocks human cytochrome P450 2C19; P33261; CYP2C19 Supersomes, luciferin-H EGE luminescence, 30 min; inhibition, % at 5 µM; 21% of 96,000 active; AID 778;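 active = CYP2C19 inhibition above a set limit at 5 µM in the primary screen, cut at about 50% in these data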;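 also: plate controls were negative control wells for no effect and 2.5 mM tranylcypromine positive control for full effect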
CYP2C19 activ – increases human CYP2C19 enzyme activity; P33261; recombinant CYP2C19, luciferin-H EGE luminescence; active compounds read high; 0 = fully inhibited enzyme, 1 = untreated enzyme; activation factor at 5 µM; 96,000 tested, under 10 active; AID 1025;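 active = activation factor of at least 2 at 5 µM in the primary screen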;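 also: 0 = wells with 2.5 mM tranylcypromine and 1 = vehicle-only wells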
CYP2C9 act – CYP2C9 (human) activation | 1.4% of 96,000 active | P11712 | recombinant CYP2C9, luciferin-H conversion, luminescence; active compounds read high; factor 1 = untreated enzyme, 0 = blocked | activation factor at 5 µM;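 active = activation factor of 2 or more for CYP2C9 at a 5 µM dose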;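 also: 0 = sulfaphenazole-blocked wells and 1 = vehicle-only wells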
Target sequence (P11712 whole entry, looked up): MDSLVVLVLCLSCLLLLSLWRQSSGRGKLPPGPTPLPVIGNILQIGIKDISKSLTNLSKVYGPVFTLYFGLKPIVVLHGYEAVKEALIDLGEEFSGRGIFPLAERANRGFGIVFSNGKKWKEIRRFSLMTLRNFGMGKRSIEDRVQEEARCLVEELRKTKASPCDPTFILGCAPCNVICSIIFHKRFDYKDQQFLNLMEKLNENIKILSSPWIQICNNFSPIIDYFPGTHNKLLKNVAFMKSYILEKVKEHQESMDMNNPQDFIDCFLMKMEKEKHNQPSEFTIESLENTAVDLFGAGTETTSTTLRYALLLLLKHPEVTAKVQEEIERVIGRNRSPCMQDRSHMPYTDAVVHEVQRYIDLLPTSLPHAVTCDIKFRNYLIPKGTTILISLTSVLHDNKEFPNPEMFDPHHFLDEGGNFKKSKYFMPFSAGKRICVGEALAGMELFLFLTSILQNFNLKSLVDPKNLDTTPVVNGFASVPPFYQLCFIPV
Cav32 inh – blocks human Cav3.2 T-type calcium channel; B-score at 10 µM; 4% of 100,000 active; Cav3.2-expressing cells, Fluo-4 calcium fluorescence FDSS; active compounds read low; O95180; AID 449739;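 active = single-dose well whose peak fluorescence ratio is a statistical outlier from its plate by either plate-standardised score or position-corrected B-score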
CYP2C9 inh – blocks human cytochrome P450 2C9; P11712; 20% of 96,000 active; inhibition, % at 5 µM; CYP2C9 Supersomes, luciferin-H conversion, luminescence; AID 777;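 active = blocking of liver enzyme CYP2C9 beyond about 50% at 5 µM, limit read from the data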
* hit, by the source's call; x = no result shown. A selection: hits, their analogues and other compounds. The true share with any hit is near 27%.

SMILES | CYP2C19 inhib | CYP2C19 activ | CYP2C9 act | Cav32 inh | CYP2C9 inh
CCOC(=O)c1c(C)n(C)c2ccc(OC)c(NC(=O)c3cccs3)c12 | -9.7 | 1.1 | 0.9 | -0.0761 | 11.5
Cc1ccc2cc(CN(Cc3ccc4c(c3)OCO4)Cc3nnnn3Cc3ccco3)c(=O)[nH]c2c1C | 85.7* | 0.1 | 0.2 | -0.814 | 79.7*
CCOC(=O)CSCC(=O)Nc1nnc(-c2cccc([N+](=O)[O-])c2)s1 | x | x | x | 1.58 | x
COC(=O)CNC(=O)CN1C(=O)N(c2cccc(Cl)c2)C(N(O)C(=O)Nc2cccc(Cl)c2)C1(C)C (stereo not given) | 16.9 | 0.8 | 0.8 | -4.69* | 20.9
C=CCn1c(-c2cccn(Cc3ccc(Cl)cc3)c2=O)n[nH]c1=S | 27.9 | 0.7 | 0.7 | 0.148 | 28.1
Cc1cc(C(C)(C)C)cc(S(=O)(=O)NCC(=O)O)c1C | 13.9 | 0.9 | 2.3* | 0.0104 | -134.5
CCC(COC(=O)Nc1cccc(C)c1)NC(=O)OCC(C)C (stereo not given) | 93.4* | 0.1 | 0.4 | -4.69* | 55.1*
Cc1ccc(-n2ncc3c(=O)n(CC#N)cnc32)cc1C | 19.8 | 0.8 | 0.8 | -0.403 | 18.4
O=C(c1cccc(F)c1)N1CCN(S(=O)(=O)c2ccc(C(F)(F)F)cc2)CC1 | 24.7 | 0.8 | 1 | -0.0676 | 4.3
O=C(c1ccccc1Cl)N1N=C(c2ccc(Br)cc2)CC1c1nc2ccccc2[nH]1 (stereo not given) | 50.1* | 0.5 | 0.3 | -3.64 | 67.1*
CS(=O)(=O)c1ccc2nc(NC(=O)C3COc4ccccc4O3)sc2c1 (stereo not given) | -0.8 | 1 | 0.2 | 0.0152 | 75.6*
O=C(Nc1ccccc1C(=O)Nc1ccccc1C(=O)NCc1ccco1)c1ccco1 | -9.7 | 1.1 | 1 | -0.857 | -0.6
C=C(C)CC1Nc2ccccc2NC1CC(=C)C (stereo not given) | 16.3 | 0.8 | 1.1 | -0.00337 | -9.3
C=CCn1c(SCC(=O)N2CC(=O)Nc3ccccc32)nc2scc(-c3cccs3)c2c1=O | 62.6* | 0.4 | 0.2 | -7.19* | 83.0*
COC(=O)c1ccc(C(c2c(N)n(CC(C)C)c(=O)[nH]c2=O)N2CCN(c3ccccc3)CC2)cc1 (stereo not given) | 10.1 | 0.9 | 0.8 | -5.94* | 24.1
Cc1cccc(CN2C(=O)N/C(=C/c3cc(C)n(-c4cc(C)ccn4)c3C)C2=O)c1 | 44.9 | 0.6 | 0.4 | -0.0799 | 61.2*
O=S(=O)(Cc1ccc(Cl)cc1)N1CCN(Cc2ccccc2)CC1 | 30.1 | 0.7 | 0.9 | 0.181 | 11.5
COC(=O)c1ccc(N2CCCCC2)c(NS(=O)(=O)c2ccc(C)cc2)c1 | 31.6 | 0.7 | 0.1 | -3.75* | 86.9*
Cc1cccc(CN2C(=O)N/C(=C/c3ccc(C)s3)C2=O)c1 | 29.2 | 0.7 | 1.5 | -0.0846 | -47.8
CC(C)c1nc(N2CCOCC2)c(C#N)c2c1CCCC2 | 80.3* | 0.2 | 0.6 | -5* | 41.5
CC1CCc2nc(NC(=O)CN3CCN(c4ccc(F)cc4)CC3)sc2C1 (stereo not given) | 6.4 | 0.9 | 0.8 | -5.04* | 16.1
CCOCCCNC(=O)CCSc1ccc(C)cc1 | x | x | x | 1.79 | x
CC(=O)Nc1ccc(NC2=CC(=O)CC(C)(C)C2)cc1 | -8.0 | 1.1 | 0.8 | 0.0223 | 23.1
CCOC(=O)C1CC=C(Cl)CC1C(=O)Nc1nccs1 (stereo not given) | 36.5 | 0.6 | 0.6 | -1.45 | 40.7
CC(C)(C)C(=O)NCCn1ccc2ccccc21 | 97.1* | 0 | 0.6 | -0.118 | 42.2
SMILES | CYP2C19 inhib | CYP2C19 activ | CYP2C9 act | Cav32 inh | CYP2C9 inh
COc1ccc(-c2noc(CCC(=O)N3CCN(Cc4ccccc4)CC3)n2)cc1 | 93.9* | 0.1 | 0 | x | 95.1*
CCCC(=O)N(Cc1cc2cc(C)ccc2[nH]c1=O)c1ccccc1OC | 4.6 | 1 | 0.8 | -1.74 | 21.4
COC(=O)c1ccccc1NC(=O)c1ccc2c(c1)OCCO2 | 23.5 | 0.8 | 1 | 0.368 | 0.8
CCCNC(=O)c1cc(S(=O)(=O)N2CCc3ccccc32)ccc1F | x | x | x | 0.926 | x
CCC(CC)C(=O)Nc1c(C)n(C)n(-c2ccccc2)c1=O | 2.7 | 1 | 0.5 | 1.08 | 51.2*
CCC(=O)Nc1cccc(NC(=O)CSc2nnc(C(C)C)n2CC)c1 | 4.3 | 1 | 1 | 0.124 | -1.1
Clc1ccc(OCCOCCN2CCCCC2)c(Br)c1 | 29.7 | 0.7 | 0.9 | 0.608 | 11.2
Cc1ccc([N+](=O)[O-])cc1NC(=S)NC(=O)C(C)(C)C | 59.4* | 0.4 | 0.2 | -2.82 | 81.9*
CC(C)OCCCNc1ncnc2c1[nH]c1ccccc12 | 44.8 | 0.6 | 0.6 | -1.38 | 35.2
O=C(CSc1nccn1-c1ccccc1)NCc1ccc2c(c1)OCO2 | 99.7* | 0 | 0 | 0.732 | 98.5*
CN(C)CCC[C@@]1(c2ccc(F)cc2)OCc2cc(C#N)ccc21 | x | x | x | 0.0422 | x
CCOC(=O)Cc1csc(NC(=O)CCCN2C(=O)c3ccccc3C2=O)n1 | 13.3 | 0.9 | 0.5 | 0.732 | 52.8*
COc1cc(C)c(S(=O)(=O)N2CCN(C)CC2)cc1C | 62.0* | 0.4 | 1.1 | 1.09 | -14.2
CCOC(=O)CNC(=O)c1sc(NC(=O)c2ccccc2)nc1C | x | x | x | -0.0643 | x
O=C(NCc1ccco1)c1ccc(CS(=O)(=O)c2cccc(C(F)(F)F)c2)o1 | 33.3 | 0.7 | 1 | 0.519 | 2.4
CCOC(=O)c1cc(NC(=O)c2ccoc2C)cc(C(=O)OCC)c1 | 40.0 | 0.6 | 0.5 | -1.84 | 52.1*
Cc1ccc(C(C(=O)NCc2ccco2)N(C(=O)CNC(=O)c2cccs2)c2ccc(C)cc2C)cc1 (stereo not given) | 12.6 | 0.9 | 0.8 | -0.142 | 15.2
O=C(O)CCNS(=O)(=O)c1ccccc1 | 2.8 | 1 | 0.9 | -0.175 | 5.7
CCOc1ccccc1C(=O)N(Cc1ccccc1)Cc1cc2cc3c(cc2[nH]c1=O)OCCO3 | x | x | x | 0.0801 | x
Cc1ccc(NC(=O)c2cccc(OCc3c(C)noc3C)c2)cc1 | 91.1* | 0.1 | 0 | -1.47 | 95.3*
COc1ccc(C)cc1-n1nnnc1SCc1nc2ccccc2s1 | 72.8* | 0.3 | 0.2 | x | 77.9*
Nc1nc(CSc2ccccn2)nc(Nc2ccccc2)n1 | 55.2* | 0.4 | 0.5 | 0.121 | 52.4*
Cc1cc(C)cc(Oc2ccc(N)cc2)c1 | 81.5* | 0.2 | 1.8 | -0.944 | -77.1
COC(=O)C1Sc2[nH]c(=O)sc2C(c2ccc(Cl)cc2)C1C(=O)OC (stereo not given) | 74.7* | 0.3 | 0.1 | x | 93.3*
O=c1c2ccccc2nc(/C=C/c2ccc([N+](=O)[O-])o2)n1CCCO | 15.9 | 0.8 | 0.9 | -0.541 | 11.3
SMILES | CYP2C19 inhib | CYP2C19 activ | CYP2C9 act | Cav32 inh | CYP2C9 inh
S=c1sc2c(N3CCN(Cc4ccccc4)CC3)ncnc2n1-c1ccccc1 | 38.5 | 0.6 | 0.4 | -1.01 | 59.9*
O=Cc1ccc2noc(-c3ccc(F)cc3)c2c1 | 39.1 | 0.6 | 0.9 | -2.35 | 7.2
CC(=O)N1CCc2cc(S(=O)(=O)NC(CC(C)C)C(=O)Nc3cc(C(=O)O)ccc3C)ccc21 (stereo not given) | -10.9 | 1.1 | 1.1 | x | -14.3
COc1ccccc1N1CSC2=C(C#N)C(c3ccc(SC)cc3)CC(=O)N2C1 (stereo not given) | 34.2 | 0.7 | 0.1 | 0.956 | 88.3*
CC(C)CCn1c(SCC(=O)N2CC(=O)Nc3ccccc32)nc2scc(-c3cccs3)c2c1=O | -5.9 | 1.1 | 1 | -1.01 | 0.2
CCCCOC(=O)CSc1nnc(N)s1 | 51.7* | 0.5 | 0.8 | 1.26 | 15.8

From PubChem BioAssay
